# Where a name gives a salt, the structure may show the parent alone. ± gives the standard deviation or the standard deviation of the averaged measurements.
# Key:
# Details in all cases: 25 µM; exposure: 24-48 hpf
# [1] = system: Danio rerio Tg(wt1b:EGFP) embryo, pronephros; experiment: glomerular separation, fold change vs DMSO control; higher = glomeruli further apart (abnormal)
# Outline: (§1)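 Each feature value is a fold change relative to the mean of same-day DMSO-treated embryos. Embryos of the Tg(wt1b:EGFP) zebrafish line, dechorionated, received 25 μM compound in 0.5% DMSO from 24 to 48 hpf at 28.5°C, in HEPES-buffered E3 with 0.003% PTU. Distances and angles were computed by a Fiji macro from 16 manually set reference points on maximum projections of dorsal pronephros images, and values beyond 2 SD of the feature mean were removed.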
# [2] = system: Danio rerio Tg(wt1b:EGFP) embryo, pronephros; experiment: glomerular width (mean of left and right), fold change vs DMSO control; higher = wider glomerulus
# Outline: as §1
# [3] = system: Danio rerio Tg(wt1b:EGFP) embryo, pronephros; experiment: fraction of imaged embryos annotated as normal kidney; higher = less nephrotoxic; extreme values may be limits of the assay
# Outline: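 Tricaine-anaesthetised Tg(wt1b:EGFP) zebrafish larvae were oriented dorsally in agarose-filled 96-well plates, and their pronephroi were recorded by widefield fluorescence at 470 nm in 10 z-slices. Before this, the dechorionated embryos had been exposed in 12-well plates to 25 μM compound in 0.5% DMSO and 5 mM HEPES-buffered E3 with 0.003% PTU, from 24 to 48 hpf at 28.5°C. Maximum projections were annotated manually for each embryo, and the read-out is the fraction per treatment classed as normal kidney.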
# [4] = system: Danio rerio Tg(wt1b:EGFP) embryo, pronephros; experiment: pronephric angle neck segment to proximal convoluted tubule (mean of left and right), fold change vs DMSO control; higher = larger pronephric angle
# Outline: as §1
SMILES,glomerular separation [1],glomerular width [2],fraction of imaged embryos annotated as normal kidney [3],pronephric angle neck segment [4]
Cc1c(OCC(F)(F)F)ccnc1C[S+]([O-])c1nc2ccccc2[nH]1 (centres undefined) [Lansoprazole],1.25 ± 0.57,0.949 ± 0.04,0.333,1.17 ± 0.034
CCn1cc(C(=O)O)c(=O)c2cnc(N3CCCC3)nc21 [Piromidic acid],0.725 ± 0.31,0.909 ± 0.021,0.9,1 ± 0.008
Cc1nc2n(c(=O)c1CCN1CCC(c3noc4cc(F)ccc34)CC1)CCCC2 [Risperidone],0.741 ± 0.16,1.04 ± 0.043,1,0.974 ± 0.021
COc1cc2c(cc1OC)C(=O)C(CC1CCN(Cc3ccccc3)CC1)C2 (centres undefined) [Donepezil hydrochloride],0.812 ± 0.32,1.13 ± 0.082,0.833,0.9843 ± 0.0083
Nc1ccc(S(=O)(=O)Nc2nccs2)cc1 [Sulfathiazole],0.931 ± 0.36,0.936 ± 0.027,0.917,0.957 ± 0.019
CN(Cc1cc(Br)cc(Br)c1N)C1CCCCC1 [Bromhexine hydrochloride],0.612 ± 0.2,0.984 ± 0.067,1,1 ± 0.026
CC(N)C12CC3CC(CC(C3)C1)C2 (centres undefined) [Rimantadine Hydrochloride],0.846 ± 0.35,0.967 ± 0.064,0.917,1.04 ± 0.04
S=c1[nH]cnc2nc[nH]c12 [Mercaptopurine],0.832 ± 0.28,0.991 ± 0.088,0.75,0.992 ± 0.07
C[C@]12CCC(=O)C=C1CC[C@@H]1[C@@H]2[C@@H](O)C[C@@]2(C)[C@H]1CC[C@]2(O)C(=O)CO [Hydrocortisone base],1.25 ± 0.65,1.16 ± 0.081,0.5,0.95 ± 0.064
NNC(=O)c1ccncc1 [Isoniazid],0.891 ± 0.099,1.09 ± 0.032,1,0.978 ± 0.02
C[C@@H]1C[C@H]2[C@@H]3C[C@H](F)C4=CC(=O)C=C[C@]4(C)[C@@]3(F)[C@@H](O)C[C@]2(C)[C@@]1(O)C(=O)CO [Flumethasone],0.902 ± 0.3,1.28 ± 0.012,0.417,0.977 ± 0.049
CCSc1ccc2c(c1)N(CCCN1CCN(C)CC1)c1ccccc1S2 [Thiethylperazine dimalate],0.677 ± 0.22,1.054 ± 0.0092,0.833,0.9766 ± 0.0079
Clc1ccc2c(c1)CCc1cccnc1C2=C1CCNCC1 [Desloratadine],0.811 ± 0.28,0.94 ± 0.011,0.917,1.06 ± 0.044
CCCC1O[C@@H]2C[C@H]3[C@@H]4CCC5=CC(=O)C=C[C@]5(C)[C@H]4[C@@H](O)C[C@]3(C)[C@]2(C(=O)CO)O1 (some centres undefined) [Budesonide],0.957 ± 0.24,1.29 ± 0.049,0.833,1.04 ± 0.12
COC(=O)C1=C(C#N)NC(C)=C(C(=O)OC(C)C)C1c1cccc([N+](=O)[O-])c1 (centres undefined) [Nilvadipine],4.44 ± 1.4,0.7 ± 0.04,0.167,1.09 ± 0.17
CN(C)[C@@H]1C(O)=C(C(N)=O)C(=O)[C@@]2(O)C(O)=C3C(=O)c4c(O)cccc4[C@@](C)(O)[C@H]3C[C@@H]12 [Tetracycline hydrochloride],1.33 ± 0.62,1.06 ± 0.042,0.778,0.9721 ± 0.0096
CC(NCCc1ccc(O)cc1)C(O)c1ccc(O)cc1 (centres undefined) [Ritodrine hydrochloride],1.03 ± 0.28,0.952 ± 0.012,0.833,1.038 ± 0.0019
O=c1[nH]c(=O)n([C@H]2C[C@H](O)[C@@H](CO)O2)cc1F [Floxuridine],0.88 ± 0.33,0.972 ± 0.015,0.5,1.05 ± 0.016
CCOC(=O)OC(C)OC1=C(C(=O)Nc2ccccn2)N(C)S(=O)(=O)c2ccccc21 (centres undefined) [Ampiroxicam],0.796 ± 0.29,1.1 ± 0.027,1,0.963 ± 0.018

SMILES,glomerular separation [1],glomerular width [2],fraction of imaged embryos annotated as normal kidney [3],pronephric angle neck segment [4]
CC(CCc1ccccc1)NCC(O)c1ccc(O)c(C(N)=O)c1 (centres undefined) [Labetalol hydrochloride],1.04 ± 0.16,1.05 ± 0.075,0.917,1.07 ± 0.069
Nc1nc2n[nH]nc2c(=O)[nH]1 [Azaguanine-8],0.905 ± 0.36,1 ± 0.058,0.833,0.984 ± 0.02
CCC1=C(C)CN(C(=O)NCCc2ccc(S(=O)(=O)NC(=O)N[C@H]3CC[C@H](C)CC3)cc2)C1=O [Glimepiride],0.872 ± 0.29,1.02 ± 0.06,0.917,1 ± 0.03
CC(=O)OC[C@H]1O[C@@H]([S-])[C@H](OC(C)=O)[C@@H](OC(C)=O)[C@@H]1OC(C)=O.CCP(CC)CC.[Au+] [Auranofin],1.55 ± 0.79,0.789 ± 0.038,0.417,1.19 ± 0.024
O=C1c2ccccc2S(=O)(=O)N1CCCCN1CCN(c2ncccn2)CC1 [Ipsapirone],1.28 ± 0.67,0.908 ± 0.038,0.917,1.054 ± 0.0035
CN1CCN(CCCN2c3ccccc3Sc3ccc(S(=O)(=O)N(C)C)cc32)CC1 [Thioproperazine dimesylate],0.945 ± 0.3,0.988 ± 0.028,0.917,0.945 ± 0.046
Clc1ccc(Cn2c(CN3CCCC3)nc3ccccc32)cc1 [Clemizole hydrochloride],1.13 ± 0.35,1.03 ± 0.036,0.545,1.02 ± 0.08
O=C(OCC(O)CO)c1ccccc1Nc1ccnc2cc(Cl)ccc12 (centres undefined) [Glafenine hydrochloride],1.05 ± 0.26,1.02 ± 0.04,0.833,1.02 ± 0.017
CCN(CC)CCN[C@@H](C(=O)OCCC(C)C)c1ccccc1 [Camylofine chlorhydrate],0.973 ± 0.34,1.02 ± 0.018,0.75,0.977 ± 0.015
CCCN(CCC)CCc1cccc2c1CC(=O)N2 [Ropinirole hydrochloride],1.34 ± 0.63,0.908 ± 0.044,0.75,0.991 ± 0.037
O=C(O[C@@H]1C[C@@H]2C[C@H]3C[C@H](C1)N2CC3=O)c1c[nH]c2ccccc12 [Dolasetron mesilate],0.787 ± 0.28,1.01 ± 0.018,0.75,0.946 ± 0.035
NC(CO)C(=O)NNCc1ccc(O)c(O)c1O (centres undefined) [Benserazide hydrochloride],1.17 ± 0.44,1.01 ± 0.071,0.667,1.05 ± 0.039
OCCOCCN1CCN(C(c2ccccc2)c2ccc(Cl)cc2)CC1 (centres undefined) [Hydroxyzine dihydrochloride],0.754 ± 0.2,1.02 ± 0.013,1,0.964 ± 0.048
CN1CCc2cccc3c2[C@H]1Cc1ccc(O)c(O)c1-3 [R(-) Apomorphine hydrochloride hemihydrate],0.765 ± 0.25,0.954 ± 0.018,0.833,0.933 ± 0.042
Cc1cc(-n2c(=O)[nH]c(=O)n(C)c2=O)ccc1Oc1ccc(SC(F)(F)F)cc1 [Toltrazuril],1.34 ± 0.62,0.8688 ± 0.0053,0.5,1.09 ± 0.045
Cc1cccc(Nc2ccncc2S(=O)(=O)NC(=O)NC(C)C)c1 [Torsemide],1.12 ± 0.3,0.95 ± 0.015,1,0.905 ± 0.03
CC(C)Oc1ccc2c(=O)c(-c3ccccc3)coc2c1 [Ipriflavone],0.901 ± 0.33,0.918 ± 0.049,0.833,1.06 ± 0.028
COc1ccc2c(c1)c(CC(=O)O)c(C)n2C(=O)c1ccc(Cl)cc1 [Indomethacin],3.64 ± 1.7,0.781 ± 0.045,0,1.62 ± 0.03
Nc1c(Br)cc(Br)cc1CN[C@H]1CC[C@H](O)CC1 [Ambroxol hydrochloride],1.05 ± 0.28,0.969 ± 0.036,1,1.003 ± 0.0037

SMILES,glomerular separation [1],glomerular width [2],fraction of imaged embryos annotated as normal kidney [3],pronephric angle neck segment [4]
Cn1cnc([N+](=O)[O-])c1Sc1ncnc2[nH]cnc12 [Azathioprine],1.2 ± 0.26,1.02 ± 0.042,0.833,0.994 ± 0.015
CN(C)CCN1C(=O)c2ccccc2N(C)c2ccccc21 [Dibenzepine hydrochloride],1.21 ± 0.68,1.08 ± 0.047,0.75,0.967 ± 0.086
C[C@H](N[C@@H](CCc1ccccc1)C(=O)O)C(=O)N1CCC[C@H]1C(=O)O [Enalaprilat dihydrate],1.03 ± 0.34,1 ± 0.012,1,1.01 ± 0.025
CNCCCN1c2ccccc2CCc2ccccc21 [Desipramine hydrochloride],0.966 ± 0.26,0.996 ± 0.032,0.833,1 ± 0.047
Cc1c(NC(C)C)c(=O)n(-c2ccccc2)n1C [Isopyrin hydrochloride],1.1 ± 0.6,1.04 ± 0.016,0.917,0.974 ± 0.022
CN(C)CCCN1c2ccccc2Sc2ccc(Cl)cc21 [Chlorpromazine hydrochloride],0.83 ± 0.37,1.01 ± 0.1,0.833,0.974 ± 0.024
Cn1c(=O)c2c(ncn2C)n(C)c1=O [Caffeine],0.852 ± 0.19,0.921 ± 0.018,0.9,1.05 ± 0.099
CC(C)NC[C@@H](O)COc1cccc2ccccc12 [(R)-Propranolol hydrochloride],1.07 ± 0.46,0.963 ± 0.013,0.833,0.98475 ± 0.00073
CNCC[C@@H](Oc1cccc2ccccc12)c1cccs1 [(R)-Duloxetine hydrochloride],1.15 ± 0.49,1.046 ± 0.0076,1,0.986 ± 0.044
O=C(O)COCCN1CCN(C(c2ccccc2)c2ccc(Cl)cc2)CC1 (centres undefined) [Cetirizine dihydrochloride],0.855 ± 0.18,1.09 ± 0.012,1,1.03 ± 0.011
CCN[C@H]1C[C@H](C)S(=O)(=O)c2sc(S(N)(=O)=O)cc21 [Dorzolamide hydrochloride],1.08 ± 0.35,0.955 ± 0.029,0.75,1.024 ± 0.0028
Cc1cc(=O)oc2cc(O)ccc12 [Hymecromone],0.837 ± 0.36,1 ± 0.013,0.909,0.98 ± 0.01
CC(C)(C)c1ccc(C(O)CCCN2CCC(C(O)(c3ccccc3)c3ccccc3)CC2)cc1 (centres undefined) [Terfenadine],0.943 ± 0.3,1.023 ± 0.0083,0.583,1.02 ± 0.039
CC(C)(Sc1cc(C(C)(C)C)c(O)c(C(C)(C)C)c1)Sc1cc(C(C)(C)C)c(O)c(C(C)(C)C)c1 [Probucol],0.815 ± 0.18,0.925 ± 0.06,1,0.928 ± 0.023
CCC(=O)OCC(=O)[C@@]1(OC(=O)CC)[C@@H](C)C[C@H]2[C@@H]3CCC4=CC(=O)C=C[C@]4(C)[C@@]3(Cl)[C@@H](O)C[C@@]21C [Beclomethasone dipropionate],1.04 ± 0.69,1.16 ± 0.021,0.417,1.16 ± 0.091
Cc1ccc(C)c(OCCCC(C)(C)C(=O)O)c1 [Gemfibrozil],5.88 ± 2.2,0.602 ± 0.06,0,1.73 ± 0.11
CCC[C@@H]1C[C@@H](C(=O)N[C@@H]([C@H]2O[C@H](SC)[C@H](O)[C@@H](O)[C@H]2O)[C@H](C)Cl)N(C)C1 [Clindamycin hydrochloride],0.862 ± 0.2,0.964 ± 0.053,0.917,0.995 ± 0.013
CCOC(=O)[C@H](CCc1ccccc1)N[C@@H](C)C(=O)N1CCC[C@H]1C(=O)O [Enalapril maleate],0.704 ± 0.19,1.01 ± 0.03,0.667,0.9423 ± 0.0071

# Reference: the supplement of paper PMC7366291
